Source: PubChem BioAssay AID1852 (Sanford-Burnham Center for Chemical Genomics, 2009)
The whole screen tested about 2,500 compounds, of which about 1,100 (44%) were called active. So high a share suggests a set chosen from earlier hits. The list shows a part of the results. A number with no mark means an inactive call.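 The calls were made as follows: active = inhibition above 50% at 4 µM in the single-point screen; inactive = inhibition of 50% or less.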

Test: blockers of TNF-a NF-kB luciferase induction – cell-based, HEK293T NF-kB-Luc, luminescence, selectivity assay for NOD1/NOD2 signaling inhibitor project, primary screen (AID 1852)
Conditions: TNF-a induced, 14 h, at 4 µM, stronger effect = higher value

| Structure (SMILES) | inhibition |
| --- | --- |
| CCOc1ccc(/C=C2\C(=O)c3ccccc3OC2c2ccccc2)cc1 (stereo not given) | -5.4% |
| O=C(Nc1cccc([N+](=O)[O-])c1)c1ccc2ccccc2c1O | 32.8% |
| O=c1cc(C(F)(F)F)nc(SCc2cccc3ccccc23)[nH]1 | 61.3% (active) |
| COc1ccc2sc3c(=O)[nH]c4ccccc4c3c2c1 | 54.1% (active) |
| O=C(/C(=C/c1cccc(Cl)c1)c1nc2ccccc2[nH]1)c1ccccc1 | 31.9% |
| Brc1ccc2ncnc(NCc3ccco3)c2c1 | 60.4% (active) |
| COc1cccc(NC(=O)CCC2CCN(C(=O)c3cncs3)CC2)c1 | 4.6% |
| CCCn1c(NC(=O)c2ccc(Cl)c(S(=O)(=O)N3CCCC3)c2)nc2ccccc21 | 24.9% |
| O=C(OCn1ncc(Br)c(Br)c1=O)c1ccccc1Cl | 79.3% (active) |
| O=C(NCc1ccccc1)C1=C[C@@H](c2csc3ccccc23)C[C@@H](OCCCCO)O1 | 69.1% (active) |
| CC1CCCCC1NC(=O)NC(=O)CCl (stereo not given) | 68.1% (active) |
| CCCOc1ccc(/C=N/NC(=S)Nc2ccccc2[N+](=O)[O-])c(O)c1 | 15.1% |
| CCOC(=O)c1ccc2nc(Nc3nc4ccc(F)cc4s3)sc2c1 | -87.4% |
| O=C(NC(=S)N1CCN(c2ccc(F)cc2)CC1)c1cccs1 | 11.7% |
| O=C1Nc2cc(C(=O)N3CCN(c4ccccn4)CC3)ccc2S/C1=C\c1ccccc1 | 3% |
| O=[N+]([O-])c1cccc(S(=O)(=O)NCc2ccncc2)c1 | 42.3% |
| O=C(CSc1nc2scc(-c3ccccc3)c2c(=O)[nH]1)Nc1ccccc1 | 32.9% |
| Cc1c(CCC(=O)O)c(=O)oc2cc(OCc3ccccc3Br)ccc12 | 75.3% (active) |
| O=C(c1cc(COc2cccc3cnccc23)on1)N1CCCC(CCCO)C1 (stereo not given) | 61.6% (active) |
| Cc1nc2ccc(NS(=O)(=O)c3ccc(C)c(C)c3)cc2s1 | 48.4% |
| Cc1ccc(S(=O)(=O)Nc2cccc3cccnc23)c([N+](=O)[O-])c1 | 103% (active) |
| Cc1cc(C(=O)CSc2nnc(-c3ccco3)o2)c(C)n1-c1ccc2c(c1)OCCO2 | 10.1% |
| Cc1cc(Nc2cccc([N+](=O)[O-])c2)n2c(nc3ccccc32)c1C#N | 78.7% (active) |

| Structure (SMILES) | inhibition |
| --- | --- |
| CCOc1ccc(-n2c(C)c(C(C)=O)c3cc(O)ccc32)cc1 | 40.7% |
| COc1cccc(C(=O)Oc2c(Br)cc(Br)cc2/C=N/NC(=O)c2cc(C)[nH]n2)c1 | 71.1% (active) |
| O=C1CCSc2ccc(Cl)cc2N1Cc1cccc(Cl)c1 | 17.4% |
| CCc1ccn2cc(-c3ccc4c(c3)OCO4)nc2c1 | 23% |
| COC(=O)C1CCCCN1C(=O)c1cc(COc2cccc3cnccc23)on1 (stereo not given) | 53.1% (active) |
| COc1cc(C(=O)Nc2sc3c(c2C(=O)O)CCC(C)C3)cc(OC)c1OC (stereo not given) | 40% |
| COc1cc(NC(=O)c2cccs2)c(C(=O)OCC(=O)c2cc(C)n(-c3ccccc3)c2C)cc1OC | 41.1% |
| Cc1ccc(Cl)cc1NC1=C/C(=N\S(=O)(=O)c2cccs2)c2ccccc2C1=O | 102% (active) |
| COc1ccc(Nc2cc(Nc3cc(OC)c(OC)c(OC)c3)ncn2)cc1 | 59.9% (active) |
| Cc1cc(C(=O)N/N=C/c2ccc([N+](=O)[O-])s2)c2ccccc2n1 | 37.2% |
| CCOc1ccc(S(=O)(=O)Nc2cnc3ccccc3c2)cc1 | 81.5% (active) |
| C=C(CCC(=O)c1ccccc1)C(=O)c1ccccc1 | -0.6% |
| CC(=O)Nc1ccc(SCC(=O)c2cc(C)n(Cc3cccs3)c2C)cc1 | -119% |
| Cn1c(SC2=CS(=O)(=O)c3ccccc32)nc2ccccc21 | 56% (active) |
| Cc1ccc(Sc2c(C=O)c3ccccc3n2C)cc1 | 86.4% (active) |
| O=C(Oc1c(-c2ccccc2)c(=O)n2c3c(cccc13)CC2)c1ccc(F)cc1 | 49.3% |
| c1ccc2c(c1)oc1c(Nc3ccc(CN4CCOCC4)cc3)ncnc12 | 4.6% |
| Cc1ccc(NS(=O)(=O)c2cc(NC(=O)c3ccc4c(c3)NC(=O)CS4)ccc2Cl)c(C)c1 | -2.2% |
| O=C(CCl)N(c1ccccc1)c1ccccc1 | 63.7% (active) |
| CN(C)S(=O)(=O)Oc1ccc(C(=O)Nc2cccc(C(F)(F)F)c2)cc1 | 36.5% |
| Cc1ccc(/C=C/c2ccc(N(C)C)cc2)[n+](C)c1 | 28.5% |
| O=[N+]([O-])c1cc([N+](=O)[O-])c2oc(-c3ccccc3)c(Br)c2c1O | 66% (active) |
| CC(=O)Nc1nc(C)c(-c2csc(Nc3cccc([N+](=O)[O-])c3)n2)s1 | 24.8% |

| Structure (SMILES) | inhibition |
| --- | --- |
| CCN1/C(=C\c2ccc3cc(C)ccc3[n+]2CC)Sc2cc(C)c(C)cc21 | 65.4% (active) |
| COc1ccc(C(=O)NC(=S)N(C)C2CCCCC2)cc1Br | -14.8% |
| O=S(=O)(Nc1cccc2ncccc12)c1cccs1 | 98.1% (active) |
| NC(=S)n1[nH]c(-c2ccc([N+](=O)[O-])cc2)c(N=Nc2ccc(Cl)cc2)c1=O | 88.7% (active) |
| COC(=O)c1cccc2c1-c1ccccc1/C2=N/O | 67.3% (active) |
| COc1ccc(OC)c(/C=C2\S/C(=N/NC(=O)c3ccc4ccccc4c3)NC2=O)c1 | -2.1% |
| CCc1nn2cc(C(=O)c3cc(Cl)ccc3O)cnc2c1-c1ccc(F)cc1 | -6% |
| COc1cc(/C=C2/C(=O)NN(c3ccc(Cl)cc3)C2=O)cc(OC)c1O | 9.3% |
| O=C(Oc1c(Cl)cc(Cl)c2cccnc12)c1ccco1 | 106% (active) |
| CCn1cc(CN2CCCC(C(=O)c3ccc(-c4ccccc4)cc3)C2)cn1 (stereo not given) | 5.2% |
| COc1ccc(-c2csc3ncnc(NCCO)c23)cc1 | 49.8% |
| CCOC(=O)c1c(C)[nH]c(C(=O)OCC(=O)N2CCN(S(=O)(=O)c3ccccc3)CC2)c1C | 0% |
| O=C(c1ccc(Cn2c(=S)[nH]c3cc4c(cc3c2=O)OCO4)cc1)N1CCN(c2ncccn2)CC1 | 59.2% (active) |
| COC(=O)CSc1nnc(-c2sc3ccccc3c2Cl)o1 | 48.5% |
| O=C(CCCc1nc(-c2ccc(Cl)cc2)no1)NC1CCCC1 | 55.5% (active) |
| Nc1nc(CSc2nc3ccccc3s2)nc(Nc2ccccc2)n1 | -3% |
| O=c1cc(-c2ccccc2)nc2cc(-c3ccc(Br)cc3)[nH]n12 | 38.7% |
| CC1CN(C(=O)/C=C/c2ccc([N+](=O)[O-])s2)CC(C)O1 (stereo not given) | 41% |
| C#CC(C)(C)NC(=O)CSc1nc2c(c(=O)n(C)c(=O)n2C)n1CCCC | 24.1% |
| CCOC(=O)c1ccc(NC(=O)c2ccc(C)c(S(=O)(=O)N3CCOCC3)c2)cc1 | 47.7% |
| Cc1cc(C(=O)N/N=C/c2cc(Br)cc(Br)c2OC(=O)c2cccc(F)c2)n[nH]1 | 75.2% (active) |
| COc1ccc2c(c1)c(C(C)=O)c(C)n2CCc1ccccc1 | 53.2% (active) |
| COc1ccc(-n2cc(-c3ccccc3)c3c(N4CCOCC4)ncnc32)cc1 | 12.7% |

| Structure (SMILES) | inhibition |
| --- | --- |
| CC(=O)N(Cc1ccc(F)cc1)C1=C(NCc2ccccc2)C(=O)c2ccccc2C1=O | 91.2% (active) |
| O=C(CNC(=O)OCc1ccccc1)Oc1cc2oc(=O)cc(-c3ccccc3)c2cc1Cl | 83.1% (active) |
| NC(=S)Nc1cccc2cn[nH]c12 | 75.7% (active) |
| NC(=O)C1CCN(c2ccc(S(=O)(=O)N3CCC(Cc4ccccc4)CC3)cn2)CC1 | 32.5% |
| CC(C)Cn1c(N2CCN(C(=O)/C=C/c3ccccc3)CC2)nc2ccccc21 | 0.5% |
| Cc1ccc(-c2csc(NC(=O)C3=NN(c4ccccc4)C(=O)CC3)n2)cc1 | 38.6% |
| Cc1csc(SCC(=O)Nc2cccc3nsnc23)n1 | 100% (active) |
| O=c1c(-c2ccc(Cl)cc2)coc2c(CN3CCCCC3)c(O)ccc12 | 37.4% |
| Cc1ccc(Cc2c(C)c(C#N)c3[nH]c4ccccc4n3c2=O)cc1 | 74.6% (active) |
| Cc1c(O)ccc(/C=N/Nc2nc(-c3cccnc3)nc3ccccc23)c1O | -60% |
| Cn1cccc1Cc1nnc(SCC(=O)Nc2cccc(Cl)c2)n1-c1ccc(F)cc1 | 11.5% |
| c1ccc(N2CCN(c3ncnc4sc5c(c34)CCC5)CC2)cc1 | 57.1% (active) |
| O=C(Sc1cccc2cccnc12)c1ccc(F)cc1 | 101% (active) |
| CC[n+]1c(/C=C/N(C)c2ccccc2)n(-c2ccccc2)c2ccc(-c3nc4ccccc4s3)cc21 | 102% (active) |
| CCOc1ccc2[nH]c3c(NCCc4ccc(OC)c(OC)c4)ncnc3c2c1 | 39.1% |
| Nc1ccc(S(=O)(=O)Nc2nccc(/C=C/c3ccc(Cl)cc3Cl)n2)cc1 | 4% |
| O=C(Nc1ccc(S(=O)(=O)N2CCCC2)cc1)c1ccc(Br)o1 | 6% |
| O=C(NC1CCCCC1)C(c1cccnc1)N(C(=O)CCl)c1ccccc1Cl (stereo not given) | 58.7% (active) |
| O=c1c(Br)c(Br)cnn1-c1ccccc1 | 90.8% (active) |
| CCOC(=O)N1CCN(C(=O)c2ccc(Cn3c(=S)[nH]c4ccc(Br)cc4c3=O)cc2)CC1 | 43.2% |
| Cc1ccc(N(C(=O)CCl)C(C(=O)NC2CCCCC2)c2cccnc2)cc1C (stereo not given) | 79.9% (active) |
